# Experimental data reported in PubChem BioAssay (Tox21).
# Results filed as inconclusive are left out. Where a call stands in place of a potency, no number is given. Some structures have more than one record in an assay (separate samples or runs), and their calls can disagree. Calls of active or inactive are those of the source. Unless noted, calls follow the shape of the dose curve; as a rule, active = well fitted curve in the direction sought with a large enough effect in the repeat runs; inconclusive = weak or mixed curves; inactive = no such curve, though single readings can be large; an effect the other way counts as inactive or inconclusive.
# What was measured:
# [1] = qHTS assay for small molecule agonists of the p53 signaling pathway (AID 651631; calls by dose curve; also: nearly all actives have a fitted effect of over 15% in size)
# How it was run: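 HCT-116 cells carrying a beta-lactamase reporter under p53 response elements were dosed with compound for 16 h at 37 °C. LiveBLAzer B/G FRET substrate was then added for 2 h at room temperature, and fluorescence intensity was read to detect pathway agonism.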
# [2] = qHTS assay for small molecules that induce genotoxicity in human embryonic kidney cells expressing luciferase-tagged ATAD5 (AID 651632); also: nearly all actives have a fitted effect of over 15% in size
# How it was run: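 Luminescence read-out: after 16 hr compound exposure at 37C, ATAD5-luciferase HEK293T cells received Amplite, 30 min RT, then CCD imaging. A rise in signal marks genotoxic stress.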
# [3] = qHTS assay for small molecule agonists of the p53 signaling pathway - cell viability (AID 651633; calls by dose curve;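 also: p53RE-bla HCT reporter cells with a stable beta-lactamase p53 reporter; series mostly up to about 83 µM; nearly all actives have a fitted effect of over 30% in size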)
# How it was run: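 p53RE-bla cells, seeded at 4,000 per well and rested 5 h at 37 C/5% CO2, received compounds in DMSO for 16 h at 37 C. CellTiter-Glo was then added, and luminescence was read after 30 min at room temperature to gauge cytotoxicity.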
# [4] = qHTS assay for small molecules that induce genotoxicity in human embryonic kidney cells expressing luciferase-tagged ATAD5 - cell viability (AID 651634; calls by dose curve; also: nearly all actives have a fitted effect of over 25% in size)
# How it was run: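 HEK293T ATAD5-luc cells, 2,000/well; compound 15.5 hr, 37C/5% CO2; CellTiter-Fluor 30 min, 37C; fluorescence read.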
# [5] = qHTS assay for small molecule disruptors of the mitochondrial membrane potential - cell viability (AID 720634; calls by dose curve;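 also: human HepG2 liver cancer cells; series mostly up to about 83 µM; nearly all actives have a fitted effect of over 20% in size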)
# How it was run: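 Luminescence from CellTiter-Glo (ATP content) gave viability in HepG2 cells, read in the same wells as the MMP dye assay after 1 hr compound exposure at 37 C.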
# [6] = qHTS assay for small molecule disruptors of the mitochondrial membrane potential (AID 720635); also: potency is read from the fitted curve at half-maximal effect
# How it was run: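 HepG2 cells (2,000/well) attached overnight at 37C, then took compound for 1 hr at 37C, 5% CO2. Mito-MPS dye was added for 30 min; fluorescence was read at 490/535 nm (monomers) and 540/590 nm (aggregates).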
# [7] = qHTS assay to test for compound auto fluorescence at 590 nm (red) in HepG2 cells (AID 720674)
# How it was run: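 Compound auto-fluorescence is scored relative to Rose Bengal sodium, measured at 540/590 nm in live HepG2 cultures after 1 hr compound contact (37 C, 5% CO2).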
# [8] = qHTS assay to test for compound auto fluorescence at 535 nm (green) in HepG2 cells (AID 720675)
# [9] = qHTS assay to test for compound auto fluorescence at 460 nm (blue) in HEK293 cells (AID 720678)
# How it was run: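 HEK293 cells (2,000/well, medium with 10% dialyzed FBS) attached 4-5 hr, then exposed to compound overnight at 37C, 5% CO2. Blue fluorescence read at 405/460 nm, with triamterene as reference fluorophore.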
# [10] = qHTS assay to test for compound auto fluorescence at 590 nm (red) in HEK293 cells (AID 720679)
# How it was run: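 HEK293 cells (2,000/well, 10% dialyzed FBS) attached 4-5 hr, then dosed with compound or DMSO and incubated overnight at 37C, 5% CO2. Red fluorescence read at 540/590 nm, Rose Bengal sodium as reference fluorophore.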
# [11] = qHTS assay to test for compound auto fluorescence at 535 nm (green) in HEK293 cells (AID 720680)
# [12] = qHTS assay to test for compound auto fluorescence at 460 nm (blue) in HEK293 cell free culture (AID 720681)
# How it was run: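 Test compounds were pinned into cell-free culture medium (DMEM with 10% FBS) and fluorescence was read directly at Ex/Em 405/460 nm. Signals were expressed as fluorescence equivalents of triamterene, with DMSO vehicle as control.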
# [13] = qHTS assay to test for compound auto fluorescence at 535 nm (green) in HEK293 cell free culture (AID 720682)
# How it was run: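 Green-label autofluorescence (485 nm excitation, 535 nm emission) measured on compound added to cell-free culture medium (DMEM, 10% FBS). Output is expressed relative to fluorescein.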
# [14] = qHTS assay to test for compound auto fluorescence at 590 nm (red) in HEK293 cell free culture (AID 720683)
# How it was run: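 Tox21 10K library compounds were pinned into cell-free DMEM with 10% FBS and fluorescence was read at excitation 540 nm. Activity is expressed as Rose Bengal sodium equivalency.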
# [15] = qHTS assay to test for compound auto fluorescence at 590 nm (red) in HepG2 cell free culture (AID 720684)
# How it was run: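 Ex 540 / Em 590 nm read of compound in cell-free MEM (10% FBS). Rose Bengal sodium reference.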
# [16] = qHTS assay to test for compound auto fluorescence at 460 nm (blue) in HepG2 cells (AID 720687)
# How it was run: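 Cells (2,000/well in MEM with 10% FBS) attached overnight at 37 C, then were exposed to compound or DMSO for 1 hr at 37 C, 5% CO2. Fluorescence read at Ex/Em 405/460 nm, expressed as triamterene-equivalent signal.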
# [17] = molecular target: Glucocorticoid receptor (Homo sapiens) (UniProt P04150); experiment: qHTS assay to identify small molecule agonists of the glucocorticoid receptor (GR) signaling pathway (AID 720691; active = well fitted activation curve with a large enough effect in the signal ratio in the repeat runs, not every such curve was filed as active; the % refers to the signal ratio)
# How it was run: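 HeLa GR-bla reporter line; cells pre-incubated 4 h, compound in DMSO 18 h at 37 C; LiveBLAzer B/G FRET substrate 2 h RT; fluorescence intensity read-out.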
# [18] = molecular target: Glucocorticoid receptor (Homo sapiens) (UniProt P04150); experiment: qHTS assay to identify small molecule antagonists of the glucocorticoid receptor (GR) signaling pathway (AID 720692; active = well fitted inhibition curve with a large enough effect in the signal ratio in the repeat runs, not every such curve was filed as active; the % refers to the signal ratio)
# How it was run: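 Read-out: beta-lactamase FRET substrate fluorescence, 2 h at room temperature, in HeLa cells stably carrying a GRE-driven bla reporter. Compounds were co-incubated with 5 nM dexamethasone agonist (final) for 18 h at 37 C.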
# [19] = qHTS assay to test for compound auto fluorescence at 460 nm (blue) in HepG2 cell free culture (AID 720685)
# How it was run: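 Cell-free plates of MEM plus 10% FBS received 23 nL compound or DMSO vehicle; blue-channel (405/460 nm) intensity scored against triamterene as reference fluorophore.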
# [20] = qHTS assay to test for compound auto fluorescence at 535 nm (green) in HepG2 cell free culture (AID 720686)
# Glucocorticoid receptor (Homo sapiens), sequence (P04150 whole entry, looked up): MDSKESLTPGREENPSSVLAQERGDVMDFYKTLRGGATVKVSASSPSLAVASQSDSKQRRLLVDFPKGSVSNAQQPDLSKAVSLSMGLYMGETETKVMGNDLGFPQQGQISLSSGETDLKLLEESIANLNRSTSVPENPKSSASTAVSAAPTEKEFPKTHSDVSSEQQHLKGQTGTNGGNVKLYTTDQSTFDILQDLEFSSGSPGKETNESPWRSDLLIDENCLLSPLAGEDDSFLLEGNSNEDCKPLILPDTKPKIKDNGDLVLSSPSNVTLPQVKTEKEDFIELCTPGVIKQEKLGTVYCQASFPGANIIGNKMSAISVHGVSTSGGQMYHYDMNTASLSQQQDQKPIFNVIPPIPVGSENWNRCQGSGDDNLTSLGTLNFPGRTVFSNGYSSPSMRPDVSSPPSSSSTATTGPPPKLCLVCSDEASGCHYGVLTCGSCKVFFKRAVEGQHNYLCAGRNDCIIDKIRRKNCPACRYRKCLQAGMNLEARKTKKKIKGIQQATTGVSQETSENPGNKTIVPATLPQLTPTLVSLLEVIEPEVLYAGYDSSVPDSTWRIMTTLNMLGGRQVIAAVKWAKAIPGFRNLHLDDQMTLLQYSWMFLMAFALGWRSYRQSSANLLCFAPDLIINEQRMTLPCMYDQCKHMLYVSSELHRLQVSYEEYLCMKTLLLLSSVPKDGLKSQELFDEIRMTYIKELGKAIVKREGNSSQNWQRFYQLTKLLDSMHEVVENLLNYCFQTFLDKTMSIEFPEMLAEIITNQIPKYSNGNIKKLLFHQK
SMILES,outcome [1],outcome [2],outcome [3],Potency [4],Potency [5],Potency [6],outcome [7],outcome [8],outcome [9],outcome [10],outcome [11],outcome [12],outcome [13],outcome [14],outcome [15],outcome [16],outcome [17],Potency [18],outcome [19],outcome [20]
CC(=O)CCC=C(C)C,inactive,inactive,inactive,inactive,inactive,inactive,inactive,inactive,inactive,inactive,inactive,inactive,inactive,inactive,inactive,inactive,inactive,inactive,,
C[Si]1(C)O[Si](C)(C)O[Si](C)(C)O[Si](C)(C)O1,inactive,inactive,inactive,inactive,inactive,inactive,inactive,inactive,inactive,inactive,inactive,inactive,inactive,inactive,inactive,,,,inactive,inactive
NC(=S)NNC(N)=S,inactive,inactive,inactive,inactive,inactive,inactive,inactive,inactive,inactive,inactive,inactive,,,inactive,inactive,inactive,inactive,inactive,,inactive
COc1cc(OC)c(C(=O)CCCN2CCCC2)c(OC)c1,inactive,inactive,inactive,inactive,inactive,,inactive,inactive,inactive,inactive,inactive,inactive,inactive,inactive,inactive,,inactive,inactive,,inactive
Brc1ccc(Br)c(Br)c1,inactive,inactive,inactive,inactive,inactive,,inactive,,inactive,inactive,inactive,inactive,inactive,inactive,inactive,inactive,,,,
CC(C)OP(=O)(CP(=O)(OC(C)C)OC(C)C)OC(C)C,inactive,inactive,inactive,inactive,inactive,,inactive,inactive,inactive,inactive,inactive,,inactive,,inactive,inactive,inactive,,inactive,inactive
CN(C)c1ccc(Cc2ccc(N(C)C)cc2)cc1,inactive,inactive,inactive,inactive,inactive,54.7 µM (active) and inactive,inactive,,inactive,inactive,inactive,,,inactive,inactive,,inactive,inactive,inactive,
COc1ccc([N+](=O)[O-])cc1N,inactive,inactive,inactive,inactive,inactive,48.8 µM (active),inactive,,inactive,inactive,inactive,inactive,inactive,,inactive,,inactive,inactive,inactive,
Clc1ccccn1,inactive,inactive,inactive,inactive,inactive,inactive,inactive,,inactive,inactive,inactive,inactive,inactive,,inactive,inactive,,,inactive,
CC(C)(C#N)c1cc(Cn2cncn2)cc(C(C)(C)C#N)c1,inactive,inactive,inactive,inactive,inactive,,inactive,inactive,inactive,inactive,inactive,inactive,inactive,,inactive,inactive,inactive,inactive,,inactive
CC(C)OC(=O)COc1ccc(Cl)cc1Cl,inactive,inactive,inactive,inactive,inactive,inactive,inactive,,inactive,inactive,inactive,inactive,inactive,inactive,inactive,inactive,inactive,inactive,inactive,
CN(C)CCOC(=O)COc1ccc(Cl)cc1,inactive,inactive,inactive,inactive,inactive,,inactive,inactive,inactive,inactive,inactive,,inactive,inactive,inactive,inactive,inactive,inactive,inactive,inactive
CNC(=O)Oc1ccc2c(c1)[C@]1(C)CCN(C)[C@@H]1N2C,inactive,inactive,inactive,inactive,inactive,,inactive,inactive,inactive,inactive,inactive,inactive,inactive,inactive,inactive,,inactive,,,inactive
CCCCCCCC=O,inactive,inactive,inactive,inactive,inactive,,inactive,,inactive,inactive,inactive,inactive,,,inactive,inactive,,,inactive,inactive
CCCCCCCCCCO,inactive,inactive,inactive,inactive,inactive,inactive,inactive,,inactive,inactive,inactive,inactive,inactive,inactive,inactive,inactive,inactive,inactive,inactive,inactive
C=CC(C)CCCC(C)(C)O (configuration not stated),inactive,inactive,inactive,inactive,inactive,,inactive,inactive,inactive,inactive,inactive,inactive,inactive,,inactive,inactive,,,inactive,inactive
Cc1ccc(S(=O)(=O)N=C=O)cc1,inactive,inactive,inactive,inactive,inactive,inactive,inactive,inactive,inactive,inactive,inactive,,,inactive,inactive,,inactive,inactive,,inactive
CC(CCO)CC(C)(C)C (configuration not stated),inactive,inactive,inactive,inactive,inactive,inactive,inactive,,inactive,inactive,inactive,inactive,inactive,inactive,inactive,,inactive,inactive,inactive,inactive
